Most compounds without a hit are left out; they make up all but 32% or so of the library.
CYP2C19 inhib – blockers of cytochrome P450 2C19 activity – biochemical, luminescence, ADME assay, primary screen; AID 778, 2007; P33261; 96,000 tested, 21% active; CYP2C19 Supersomes, luciferin-H EGE luminescence, 30 min; inhibition, % at 5 µM;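 active = CYP2C19 inhibition above a set limit at 5 µM in the primary screen, cut at about 50% in these data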;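 note: plate controls were negative control wells for no effect and 2.5 mM tranylcypromine positive control for full effect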
Target sequence (P33261 whole entry, looked up): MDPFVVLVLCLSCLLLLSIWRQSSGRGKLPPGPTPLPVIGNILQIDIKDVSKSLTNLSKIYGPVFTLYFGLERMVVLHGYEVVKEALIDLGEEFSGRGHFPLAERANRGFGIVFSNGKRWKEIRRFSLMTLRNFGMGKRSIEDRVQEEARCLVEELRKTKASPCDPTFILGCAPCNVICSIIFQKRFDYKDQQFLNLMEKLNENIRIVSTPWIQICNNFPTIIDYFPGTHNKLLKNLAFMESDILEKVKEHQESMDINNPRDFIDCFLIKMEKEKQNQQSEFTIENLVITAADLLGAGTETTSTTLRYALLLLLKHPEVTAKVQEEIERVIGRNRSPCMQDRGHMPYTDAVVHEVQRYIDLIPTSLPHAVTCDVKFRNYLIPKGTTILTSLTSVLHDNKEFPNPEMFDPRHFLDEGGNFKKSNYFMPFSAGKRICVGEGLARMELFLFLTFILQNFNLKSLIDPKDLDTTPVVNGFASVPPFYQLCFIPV
PostGolgi yeast – phenotypic screen on post-Golgi transport, primary screen; post-Golgi transport phenotypic cell assay; 98,000 tested, 0.9% active; AID 739, 2007; inhibition, % at 10 µM;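 note: yeast cells grown in 1536-well plates; yeast grown about 18 h at 30C before absorbance read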
CYP2C19 activ – human CYP2C19 activators, primary screen, biochemical, luminescence; Cytochrome P450 2C19 (Homo sapiens), P33261; recombinant CYP2C19, luciferin-H EGE luminescence; active compounds read high; 0 = fully inhibited enzyme, 1 = untreated enzyme; activation factor at 5 µM; 96,000 tested, under 10 active;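 active = activation factor of at least 2 at 5 µM in the primary screen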;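 note: 0 = wells with 2.5 mM tranylcypromine and 1 = vehicle-only wells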
CYP2C9 inhib – blockers of cytochrome P450 2C9 activity – biochemical, luminescence, ADME assay, primary screen; P11712; inhibition, % at 5 µM; 96,000 tested, 20% active; CYP2C9 Supersomes, luciferin-H conversion;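 active = blocking of liver enzyme CYP2C9 beyond about 50% at 5 µM, limit read from the data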
CYP2C9 activ – human CYP2C9 activators, primary screen, biochemical, luminescence. Cytochrome P450 2C9 (Homo sapiens), P11712. recombinant CYP2C9, luciferin-H conversion; active compounds read high; factor 1 = untreated enzyme, 0 = blocked. activation factor at 5 µM. 96,000 tested, 1.4% active. AID 1024, 2008;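 active = activation factor of 2 or more for CYP2C9 at a 5 µM dose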;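 note: 0 = sulfaphenazole-blocked wells and 1 = vehicle-only wells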
PostGolgi ctrl – growth inhibition of yeast control strain, primary screen, counter-screen for post-Golgi transport modulator project. efflux-deficient yeast background strain, growth absorbance A615, 16 h. inhibition, % at 10 µM. 98,000 tested, 5% active. AID 738, 2007
An asterisk follows results filed as active. Cut-off read from the data, not from the text of the source, unless noted: active = inhibition above about 30%; inactive = the rest.

For CCCCOc1ccccc1-c1cc(C(=O)O)[nH]n1 the results were CYP2C19 inhib -12, PostGolgi yeast -5, CYP2C19 activ 1.1, CYP2C9 inhib 0, CYP2C9 activ 1 and PostGolgi ctrl -6.
Screening Cc1cc(NC(=O)CSc2nc3ccccc3n2CC(=O)N2CCCCC2)no1 returned CYP2C19 inhib 34, PostGolgi yeast 9, CYP2C19 activ 0.7, CYP2C9 inhib 25, CYP2C9 activ 0.8 and PostGolgi ctrl 7.
For Cc1cc(C)cc(NC(=O)CSc2nc3ccncc3[nH]2)c1 the results were CYP2C19 inhib 63*, PostGolgi yeast 0, CYP2C19 activ 0.4, CYP2C9 inhib 76*, CYP2C9 activ 0.2 and PostGolgi ctrl 16.
Screening O=C(Nc1ccn(Cc2ccccc2F)n1)c1ccc(COc2ccc(Br)cc2)cc1 returned CYP2C19 inhib 9, PostGolgi yeast 6, CYP2C19 activ 0.9, CYP2C9 inhib 9, CYP2C9 activ 0.9 and PostGolgi ctrl 3.
`CC1(C)Cc2c(C#N)c(NCc3ccco3)nc(-c3ccco3)c2CO1` gave CYP2C19 inhib -3, PostGolgi yeast -1, CYP2C19 activ 1, CYP2C9 inhib 19, CYP2C9 activ 0.8 and PostGolgi ctrl 13.
For Cc1ccc2nc3ccc(N4CCN(C)CC4)nn3c(=O)c2c1 the results were CYP2C19 inhib 21, PostGolgi yeast -3, CYP2C19 activ 0.8, CYP2C9 inhib 2, CYP2C9 activ 1 and PostGolgi ctrl 10.
Screening CCOc1ccc(Br)cc1S(=O)(=O)Nc1nc(CN2CCOCC2)nc2sc(C)c(C)c12 returned CYP2C19 inhib 17, PostGolgi yeast -6, CYP2C19 activ 0.8, CYP2C9 inhib 30, CYP2C9 activ 0.7 and PostGolgi ctrl 12.
For CC1CCN(C(=O)CN2C(=O)c3ccccc3S2(=O)=O)CC1 the results were CYP2C19 inhib 15, PostGolgi yeast -3, CYP2C19 activ 0.8, CYP2C9 inhib 9, CYP2C9 activ 0.9 and PostGolgi ctrl 4.
`O=C(CSc1nc2ccccc2n1Cc1ccccc1)N/N=C/c1ccco1` gave CYP2C19 inhib 56*, PostGolgi yeast -2, CYP2C19 activ 0.4, CYP2C9 inhib 49, CYP2C9 activ 0.5 and PostGolgi ctrl 6.
Screening CC(C)(C)n1nnnc1C(c1cccnc1)N1CCN(c2ccccc2)CC1 (stereo unspecified) returned CYP2C19 inhib 59*, PostGolgi yeast 92*, CYP2C19 activ 0.4, CYP2C9 inhib 19, CYP2C9 activ 0.8 and PostGolgi ctrl 76*.
O=C(Nc1cnc2ccccc2c1)C1COc2ccccc2O1 (stereo unspecified) was read as CYP2C19 inhib 90*, PostGolgi yeast 20, CYP2C19 activ 0.1, CYP2C9 inhib 54*, CYP2C9 activ 0.5 and PostGolgi ctrl 9.
For COCCN(C(=O)CCCC(=O)Nc1ccccn1)C(C(=O)NC1CCCC1)c1ccc(C)cc1 (stereo unspecified) the results were CYP2C19 inhib 47, PostGolgi yeast 2, CYP2C19 activ 0.5, CYP2C9 inhib 28, CYP2C9 activ 0.7 and PostGolgi ctrl 4.
`CC1CCc2sc3nc(NCc4ccco4)n4ncnc4c3c2C1` (stereo unspecified) gave CYP2C19 inhib 12, PostGolgi yeast -12, CYP2C19 activ 0.9, CYP2C9 inhib 34, CYP2C9 activ 0.7 and PostGolgi ctrl 63*.
For COC(=O)c1cc(Br)c(=O)n(Cc2ccc(C(=O)O)cc2)c1 the results were CYP2C19 inhib -14, PostGolgi yeast 2, CYP2C19 activ 1.1, CYP2C9 inhib -5, CYP2C9 activ 1.1 and PostGolgi ctrl -2.
`Cc1nnsc1NC(=O)OCc1ccccc1Cl` gave CYP2C19 inhib 76*, PostGolgi yeast 5, CYP2C19 activ 0.2, CYP2C9 inhib 28, CYP2C9 activ 0.7 and PostGolgi ctrl 6.
Screening COc1cccc(NC(=O)CSc2ncnc3c2cnn3Cc2ccccc2)c1 returned CYP2C19 inhib -16, PostGolgi yeast 0, CYP2C19 activ 1.2, CYP2C9 inhib 19, CYP2C9 activ 0.8 and PostGolgi ctrl 2.
Screening COc1cccc(-n2nnnc2SCC(=O)NC2CCCC2)c1 returned CYP2C19 inhib 44, PostGolgi yeast -2, CYP2C19 activ 0.6, CYP2C9 inhib -98, CYP2C9 activ 2* and PostGolgi ctrl 9.
Cc1cc(C)c(NC(=O)C(C)Sc2nnc(-c3ccco3)n2-c2ccccc2)c(C)c1 (stereo unspecified) was read as CYP2C19 inhib 90*, PostGolgi yeast -2, CYP2C19 activ 0.1, CYP2C9 inhib 66*, CYP2C9 activ 0.3 and PostGolgi ctrl 11.
`O=C(CS(=O)(=O)Cc1ccccc1)Nc1nc2ccccc2s1` gave CYP2C19 inhib 54*, PostGolgi yeast -5, CYP2C19 activ 0.5, CYP2C9 inhib 55*, CYP2C9 activ 0.5 and PostGolgi ctrl 27.
For COc1ccc(OC)c(CN2CCN(C(=O)c3cccc4ccccc34)CC2)c1 the results were CYP2C19 inhib 55*, PostGolgi yeast 3, CYP2C19 activ 0.4, CYP2C9 inhib -37, CYP2C9 activ 1.4 and PostGolgi ctrl 34*.
For CS(=O)(=O)N(CCc1ccccc1)CC(=O)NCC1CCCO1 (stereo unspecified) the results were CYP2C19 inhib 56*, PostGolgi yeast -3, CYP2C19 activ 0.4, CYP2C9 inhib 2, CYP2C9 activ 1 and PostGolgi ctrl 12.
`O=C(CSCCSCC(=O)c1ccco1)c1ccco1` gave CYP2C19 inhib 4, PostGolgi yeast 0, CYP2C19 activ 1, CYP2C9 inhib 28, CYP2C9 activ 0.7 and PostGolgi ctrl 6.
CC1CCC(C(=O)NC(C(=O)NCc2ccccn2)C(C)C)CC1 (stereo unspecified) was read as CYP2C19 inhib 12, PostGolgi yeast -3, CYP2C19 activ 0.9, CYP2C9 inhib 13, CYP2C9 activ 0.9 and PostGolgi ctrl 6.
For CCCc1cc(=O)n2[nH]c(CCc3ccccc3)nc2n1 the results were CYP2C19 inhib 6, PostGolgi yeast 2, CYP2C19 activ 0.9, CYP2C9 inhib 52*, CYP2C9 activ 0.5 and PostGolgi ctrl -2.
For O=C(c1ccc(NS(=O)(=O)c2ccccc2)cc1)N1CCN(Cc2ccc3c(c2)OCO3)CC1 the results were CYP2C19 inhib 41, PostGolgi yeast -2, CYP2C19 activ 0.6, CYP2C9 inhib 94*, CYP2C9 activ 0.1 and PostGolgi ctrl 5.
For CCn1c(=NC(=O)c2ccc(S(=O)(=O)N3CCOCC3)cc2)sc2cccc(OC)c21 the results were CYP2C19 inhib 12, PostGolgi yeast 4, CYP2C19 activ 0.9, CYP2C9 inhib -8, CYP2C9 activ 1.1 and PostGolgi ctrl 14.
For CCn1nnnc1-c1ccc(OC)c(S(=O)(=O)NCCc2ccccc2)c1 the results were CYP2C19 inhib 89*, CYP2C19 activ 0.1, CYP2C9 inhib 68* and CYP2C9 activ 0.3.
